Assay results published in PubChem BioAssay (NCATS).
Where “and” joins values, the source holds several entries; their conditions need not be identical. Equal values may be shown once. Inconclusive results are not listed. Calls of active or inactive are those of the source. The call rests on the fitted dose curve; in most records, active means well fitted curve in the direction sought with a large enough effect; inconclusive means small, poorly fitted or top-dose-only effect, or another doubt; inactive means no such curve, though single readings can be large; an effect the other way counts as inactive or inconclusive.

Experiments:
[1] = biological target: Lysine-specific demethylase 5B (Homo sapiens) (UniProt Q9UGL1); test: Optimization screen for KDM5B Histone Demethylases FDH coupled qHTS against the LOPAC library (AID 1347166)
Method in brief: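 KDM5BDeltaAP (200nM final) in 50mM HEPES pH 7.5, 0.01% Tween-20 was preincubated with compound for 10 min at room temperature. A substrate mix of 12.5uM H3K4Me3, 25uM a-ketoglutarate, ascorbate, Fe2+, NAD+ and formaldehyde dehydrogenase was then added. NADH fluorescence (340/450 nm) was read initially and after 30 min.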

[2] = qHTS to identify inhibitors of the type 1 interferon - major histocompatibility complex class I in skeletal muscle: primary screen against the NCATS LOPAC collection (AID 1347405);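 further: human myoblasts with HiBiT tag on endogenous HLA-B stimulated by IFN-beta; lytic HiBiT luminescence reporting HLA-B protein level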
Method in brief: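 HLA-B HiBiT myoblasts, IFN-b 4 ng/ml, dexamethasone-free medium; compounds 7-pt 1:4.3 titration, top 46 uM final; 24 h at 37 C; Nano-Glo HiBiT lytic reagent, 10 min RT, luminescence.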

[3] = qHTS to identify inhibitors of the type 1 interferon - major histocompatibility complex class I in skeletal muscle: primary screen against the NCATS Pharmaceutical Collection (AID 1347407);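 further: luminescence of HiBiT knocked into endogenous HLA-B as interferon-induced MHC class I level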
Method in brief: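 Luminescence from HiBiT-tagged endogenous HLA-B*08:01 served as the read-out of IFN-beta-induced MHC class I in CRISPR-engineered C25cl48 myoblasts. Cells received 4 ng/ml IFN-beta plus compound (high final 46 uM, […]) for 24 h.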

[4] = qHTS for inhibitors of adenylyl cyclases using a fission yeast platform: a pilot screen against the NCATS LOPAC library (AID 1347410)
Method in brief: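 Fission yeast qHTS: CHP2027 cells (AC9-GNAS-PDE4D2, fbp1-GFP), 5x10^6 cells/mL working density, EMM + His/Lys/Ura; LOPAC at up to 57 µM final; 18 h dark, 30C; GFP by laser cytometry. DPI positive control, DMSO vehicle.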

[5] = biological target: Protein phosphatase 1D (Homo sapiens) (UniProt O15297); test: RapidFire Mass Spectrometry qHTS Assay for Modulators of WT P53-Induced Phosphatase 1 (WIP1) (AID 1347424);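 further: amount of dephosphorylated VEPPL-S-QETFS peptide product formed by WIP1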; further: potency means the concentration at half of the fitted maximal effect
Method in brief: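 Mass-spectrometric measurement of dephosphorylated peptide after a 5 min room-temperature reaction of 10 nM WIP1 with 2 uM phosphopeptide, following 1 h compound preincubation in 30 mM MgCl2 buffer.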

[6] = biological target: Protein phosphatase 1D (Homo sapiens) (UniProt O15297); test: Rhodamine-PBP qHTS Assay for Modulators of WT P53-Induced Phosphatase 1 (WIP1) (AID 1347425)
Method in brief: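 Steps: enzyme with Rh-PBP sensor and compounds, room-temperature incubation of 1 hr, baseline read, addition of VEPPL-pS-QETFS (10 uM final), kinetic fluorescence reads at 525/598 nm. Activity equals final minus baseline signal.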

[7] = Validation qHTS assay for inhibitors of Activation Induced Cytidine Deaminase (AID): UDG Counterscreen signal (AID 1347427)
Method in brief: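 Fluorescence at 560 nm excitation, 665 nm emission reports UDG signal after 250 mM NaOH (2x) addition and 30 min. Enzymes (AID 1 uM, UDG 2 U/mL, at 4/3x) preincubated 10 min with compound, then 4 h with 4x 250 nM DJC20/DJC23 substrate at room temperature.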

[8] = biological target: Single-stranded DNA cytosine deaminase (Homo sapiens) (UniProt Q9GZX7); test: Validation qHTS assay for inhibitors of Activation Induced Cytidine Deaminase (AID): AID signal (AID 1347429); further: potency means the concentration at half of the fitted maximal effect
Method in brief: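 AID+UDG coupled FRET deamination; cpds up to 114 uM final; DJC20/DJC23 substrate, 4 hr RT; NaOH stop, 30 min RT; read Ex 540/Em 590.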

[9] = Confirmatory screen NINDS Rhodamine qHTS for Zika virus inhibitors (AID 1347161); further: nearly all actives have a fitted effect of over 60% in size; further: potency means the concentration at half of the fitted maximal effect
Method in brief: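 Enzyme (25 nM, linked NS2B-NS3) was preincubated 15 min with compound in 10 mM Tris-HCl pH 8.0, 0.01% Tween 20. Rhodamine110 substrate (1.5 microM) was then added and fluorescence read at start and after 15 min.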

[10] = Vero cells viability qHTS for Zika virus inhibitors (AID 1347167)
Method in brief: (§1)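 To flag cytotoxic protease inhibitors, viability is measured by ATP-dependent luminescence (CellTiter Glo) after cells attached overnight receive compound for 24 to 48 hours in DMEM with 4% FBS.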

[11] = HepG2 cells viability qHTS for Zika virus inhibitors (AID 1347168)
Method in brief: as §1

[12] = qHTS to identify inhibitors of the type 1 interferon - major histocompatibility complex class I in skeletal muscle: primary screen against the NCATS Mechanism Interrogation Plate v5.0 (MIPE) Libary (AID 1347411); further: nearly all actives have a fitted effect of over 65% in size; further: potency means the concentration at half of the fitted maximal effect
Method in brief: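 HLA-B HiBit myoblasts, dexamethasone-free medium + 4 ng/ml IFN-b, 24 h compound, 11-pt 1:3 from 46 uM final. Readout: Nano-Glo HiBiT lytic luminescence after 10 min lysis, RT.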

[13] = test system: Zika virus NS2B-NS3 protease; test: Primary screen GU AMC qHTS for Zika virus inhibitors (AID 1347154); further: nearly all actives have a fitted effect of over 70% in size
Method in brief: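 Unlinked Zika NS2B hydrophilic domain/NS3 protease domain noncovalent complex (25 nM final) in 10 mM Tris-HCl pH 8.0, 0.01% Tween 20, with AMC peptide substrate. Fluorescence (ex 340, em 450 nm) change over 15 min, room temperature; percent inhibition fitted to 4-parameter Hill equation.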

[14] = test system: Zika virus NS2B-NS3 protease (unlinked complex); test: Primary screen GU Rhodamine qHTS for Zika virus inhibitors: Unlinked NS2B-NS3 protease assay (AID 1347159); further: nearly all actives have a fitted effect of over 60% in size; further: potency means the concentration at half of the fitted maximal effect
Method in brief: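 Unlinked NS2B/NS3, 25 nM; Rhod110 peptide, 1.5 microM; compounds, up to 114 microM. Reaction run 15 min at RT in 10 mM Tris-HCl pH 8.0, 0.01% Tween 20; kinetic fluorescence change fitted with a 4-parameter Hill model.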

[15] = test system: Zika virus NS2B-NS3 protease (linked construct); test: Primary screen NINDS Rhodamine qHTS for Zika virus inhibitors (AID 1347160); further: nearly all actives have a fitted effect of over 55% in size; further: potency means the concentration at half of the fitted maximal effect
Method in brief: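 Single-chain NS2B-NS3 protease, 25 nM, pH 8.0; compounds preincubated 15 min. Activity: Rhodamine110 release from 1.5 microM substrate over 15 min, room temperature, data fitted to 4-parameter Hill.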

[16] = Confirmatory screen GU Rhodamine qHTS for Zika virus inhibitors qHTS (AID 1347157); further: potency means the concentration at half of the fitted maximal effect; nearly all actives have a fitted effect of over 70% in size
Method in brief: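 Enzyme 25 nM in Tris-HCl pH 8.0 + 0.01% Tween 20; compounds up to 114 microM, 15 min RT dark; + Rhod110 substrate 1.5 microM; read t0 and 15 min; delta fluorescence → % inhibition → 4-parameter Hill fit.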

[17] = ZIKV-mCherry secondary qHTS for Zika virus inhibitors (AID 1347158); further: potency means the concentration at half of the fitted maximal effect
Method in brief: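 Read-out is percent infection: mCherry-positive Vero cells (nuclear-proximal intensity >450 RFU, 3 SD above negative controls) counted by high-content imaging of Hoechst-stained, PFA-fixed wells after 48-72 h with ZIKV-mCherry at MOI 1 and compound.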

[18] = test system: Zika virus NS2B-NS3 protease (linked); test: 384 well plate NINDS AMC confirmatory qHTS for Zika virus inhibitors (AID 1347163); further: potency means the concentration at half of the fitted maximal effect; nearly all actives have a fitted effect of over 50% in size
Method in brief: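 Enzyme (5, 30 or 60 nM final) first met test compounds for ~15 min. The AMC-tagged peptide Ac-VKTGKR-AMC followed at 30 microM. Fluorescence was then recorded at 25 min and scaled against no-enzyme and no-inhibitor wells.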

[19] = test system: Zika virus NS2B-NS3 protease (linked construct); test: 384 well plate NINDS Rhodamine confirmatory qHTS for Zika virus inhibitors (AID 1347164);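 further: fluorescence from protease cleavage of Ac-LKRR-rhodamine 110 substrate; nearly all actives have a fitted effect of over 65% in size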; further: potency means the concentration at half of the fitted maximal effect
Method in brief: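 Enzyme (final 5/30/60 nM) + cpd (DMSO), ~15 min; add Ac-LKRR-Rd 10 microM final; 25 min RT, dark; FI ex 485/em 538; normalized to no-enzyme, no-inhibitor ctrls; aprotinin intraplate ctrl.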

[20] = Tertiary RLuc qRT-PCR qHTS assay for Zika virus inhibitors (AID 1347169); further: potency means the concentration at half of the fitted maximal effect; nearly all actives have a fitted effect of over 55% in size
Method in brief: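 Vero, 1,000 cells/well, o/n 37 C; cpd pinned in DMSO; ZIKV-RLuc Cambodian, MOI 1-2, 48-72 h 37 C; live-cell RLuc substrate, lum read at 1-1.5 h.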

Measured: Potency

Single-stranded DNA cytosine deaminase (Homo sapiens), sequence (Q9GZX7 whole entry, looked up): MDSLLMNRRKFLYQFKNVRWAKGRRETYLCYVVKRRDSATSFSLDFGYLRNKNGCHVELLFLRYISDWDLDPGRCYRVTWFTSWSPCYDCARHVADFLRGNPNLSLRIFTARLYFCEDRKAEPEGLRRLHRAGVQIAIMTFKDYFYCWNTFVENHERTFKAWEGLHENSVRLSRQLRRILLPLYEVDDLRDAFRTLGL
Protein phosphatase 1D (Homo sapiens), sequence (O15297 whole entry, looked up): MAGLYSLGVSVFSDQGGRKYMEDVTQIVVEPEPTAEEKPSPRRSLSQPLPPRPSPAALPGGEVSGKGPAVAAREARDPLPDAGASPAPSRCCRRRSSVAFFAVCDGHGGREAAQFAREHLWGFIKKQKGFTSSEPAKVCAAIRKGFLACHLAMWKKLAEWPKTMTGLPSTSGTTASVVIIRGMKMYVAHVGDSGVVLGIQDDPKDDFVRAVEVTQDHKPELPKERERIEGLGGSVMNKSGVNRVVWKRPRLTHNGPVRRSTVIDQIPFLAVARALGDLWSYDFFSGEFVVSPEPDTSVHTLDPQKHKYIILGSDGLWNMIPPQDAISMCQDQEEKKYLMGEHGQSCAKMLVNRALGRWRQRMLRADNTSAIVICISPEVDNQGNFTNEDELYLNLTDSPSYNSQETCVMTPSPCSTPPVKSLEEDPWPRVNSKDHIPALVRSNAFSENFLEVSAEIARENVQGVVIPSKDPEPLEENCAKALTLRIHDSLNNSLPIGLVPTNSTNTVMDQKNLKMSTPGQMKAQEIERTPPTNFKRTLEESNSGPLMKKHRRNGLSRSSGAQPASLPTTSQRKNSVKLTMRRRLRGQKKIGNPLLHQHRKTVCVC
Lysine-specific demethylase 5B (Homo sapiens), sequence (Q9UGL1 whole entry, looked up): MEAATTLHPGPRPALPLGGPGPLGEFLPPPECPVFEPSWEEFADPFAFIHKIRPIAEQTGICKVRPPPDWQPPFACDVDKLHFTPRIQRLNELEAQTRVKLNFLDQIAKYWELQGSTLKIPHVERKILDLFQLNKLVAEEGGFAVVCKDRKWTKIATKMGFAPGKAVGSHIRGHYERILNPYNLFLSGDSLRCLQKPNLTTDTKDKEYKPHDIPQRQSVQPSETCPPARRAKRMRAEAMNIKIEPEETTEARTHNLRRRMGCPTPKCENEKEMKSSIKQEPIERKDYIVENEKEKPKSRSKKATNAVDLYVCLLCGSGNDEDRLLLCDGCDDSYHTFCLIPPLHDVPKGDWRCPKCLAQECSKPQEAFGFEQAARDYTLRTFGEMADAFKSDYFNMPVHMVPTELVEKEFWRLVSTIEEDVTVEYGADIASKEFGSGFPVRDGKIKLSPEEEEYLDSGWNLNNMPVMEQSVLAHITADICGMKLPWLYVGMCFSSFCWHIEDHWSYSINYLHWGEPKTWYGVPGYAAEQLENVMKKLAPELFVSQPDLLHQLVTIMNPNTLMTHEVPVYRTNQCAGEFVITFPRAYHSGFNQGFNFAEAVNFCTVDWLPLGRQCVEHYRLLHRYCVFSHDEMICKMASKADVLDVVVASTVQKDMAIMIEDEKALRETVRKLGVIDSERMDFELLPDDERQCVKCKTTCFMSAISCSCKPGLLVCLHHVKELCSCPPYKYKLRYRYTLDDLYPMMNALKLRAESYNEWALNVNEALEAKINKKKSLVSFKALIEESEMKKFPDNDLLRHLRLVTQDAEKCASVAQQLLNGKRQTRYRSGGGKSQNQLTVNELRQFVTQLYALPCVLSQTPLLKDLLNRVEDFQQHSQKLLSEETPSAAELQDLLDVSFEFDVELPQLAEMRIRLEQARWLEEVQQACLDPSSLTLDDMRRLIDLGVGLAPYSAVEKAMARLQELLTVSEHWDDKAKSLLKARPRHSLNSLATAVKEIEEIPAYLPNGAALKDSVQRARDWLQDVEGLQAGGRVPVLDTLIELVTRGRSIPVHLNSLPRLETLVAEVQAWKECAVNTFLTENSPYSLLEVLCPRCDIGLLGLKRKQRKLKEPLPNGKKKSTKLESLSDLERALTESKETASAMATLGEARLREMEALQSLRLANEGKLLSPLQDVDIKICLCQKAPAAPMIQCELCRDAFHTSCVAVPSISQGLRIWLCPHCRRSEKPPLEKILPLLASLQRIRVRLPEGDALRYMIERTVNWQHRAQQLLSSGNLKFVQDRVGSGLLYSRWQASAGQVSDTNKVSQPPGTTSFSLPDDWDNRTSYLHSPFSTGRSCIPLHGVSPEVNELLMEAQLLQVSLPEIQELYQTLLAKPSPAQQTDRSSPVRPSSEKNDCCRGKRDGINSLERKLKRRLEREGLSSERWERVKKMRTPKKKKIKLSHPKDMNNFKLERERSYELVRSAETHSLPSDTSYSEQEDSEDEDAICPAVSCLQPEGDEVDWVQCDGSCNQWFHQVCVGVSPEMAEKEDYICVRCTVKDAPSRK

N=c1nc(N2CCCCC2)cc(N)n1O
inactive: [1] | [2] | [3] | [4] | [5] | [6] | [7] | [8]

CNC(=O)c1ccccc1Sc1ccc2c(/C=C/c3ccccn3)n[nH]c2c1
inactive: [3] | [5] | [6]

COCC(=O)NCC=Cc1ccc2ncnc(Nc3ccc(Oc4ccc(C)nc4)c(C)c3)c2c1
inactive: [9] | [10] | [11]

NC(=O)c1ccc(-c2nc(-c3ccc4c(c3)OCCO4)c(-c3ccccn3)[nH]2)cc1
inactive: [12]

Cn1c(=O)c(F)c(Nc2ccc(I)cc2F)c2c(=O)n(C[C@@H](O)CO)cnc21
inactive: [13] | [12]

COc1cc(Oc2ccnc3cc(OC)c(OC)cc23)ccc1NC(=O)NC(C)c1nccs1 (stereo not given)
inactive: [14] | [15] | [12]

Cc1ccc(-n2nc(C(C)(C)C)cc2NC(=O)Nc2ccc(OCCN3CCOCC3)c3ccccc23)cc1
inactive: [3] | [12] | [6]

Cc1cc(SCc2sc(-c3ccc(C(F)(F)F)cc3)nc2C)ccc1OCC(=O)O
active: [16] 2.48 µM | [14] 3.55 µM | [9] 2.78 µM and 3.12 µM | [18] 2.82 µM | [19] 2.82 µM | [20] 14.7 µM
inactive: [17] | [10] | [11] | [12]

CC(c1cc2ccccc2s1)N(O)C(N)=O (stereo not given)
inactive: [13] | [12] | [6]

NC(=O)c1ccc(-c2nc(-c3ccc4c(c3)OCO4)c(-c3ccccn3)[nH]2)cc1
inactive: [12]

CS(=O)(=O)c1ccc(C(=O)Nc2ccc(Cl)c(-c3ccccn3)c2)c(Cl)c1
inactive: [14] | [15] | [12]

COc1ccc(COc2cc3oc(=O)c4cc(C(C)O)ccc4c3cc2OC)cc1 (stereo not given)
inactive: [12]

COc1ccc(-c2c(-c3ccc(O)cc3O)n[nH]c2C)cc1
inactive: [13] | [12]

Nc1nc2[nH]cc(CCc3ccc(C(=O)N[C@@H](CCC(=O)O)C(=O)O)cc3)c2c(=O)[nH]1
inactive: [13] | [12]

c1ccc(-c2nn3c(c2-c2ccnc4cc(OCCN5CCOCC5)ccc24)CCC3)nc1
inactive: [13] | [12]

NC(=O)C1CCCc2c1[nH]c1ccc(Cl)cc21 (stereo not given)
inactive: [13] | [12]

CCC(=O)N[C@H]1CC[C@H](C(=O)N(C)c2ccc(-c3nc4ccccc4o3)cc2)C1
inactive: [12]

S=C(NCc1ccc2c(c1)OCO2)N1CCN(c2ncnc3c2oc2ccccc23)CC1
inactive: [14] | [15] | [12]

O=c1ncn2nc(Sc3ccc(F)cc3F)ccc2c1-c1c(Cl)cccc1Cl
inactive: [13] | [12]

CC1(C)Cc2c(-c3ccccc3)c(-c3ccc(Cl)cc3)c(CC(=O)O)n2C1
active: [14] 10 µM

Cn1cc(-c2ccc3nnc(C(F)(F)c4ccc5ncccc5c4)n3n2)cn1
inactive: [14] | [15] | [12]

CC[C@H](Nc1ncnc2nc[nH]c12)c1nc2cccc(F)c2c(=O)n1-c1ccccc1
inactive: [15] | [12]

CN[C@@H](C)C(=O)N[C@H]1CCCC[C@H]2CC[C@@H](C(=O)N[C@@H](c3ccccc3)c3cn(CCCCc4ccc(CCCCn5cc([C@@H](NC(=O)[C@@H]6CC[C@@H]7CCCC[C@H](NC(=O)[C@H](C)NC)C(=O)N76)c6ccccc6)nn5)cc4)nn3)N2C1=O
active: [12] 3.3 µM

NC(N)=NC(=O)c1nc(Cl)c(N)nc1N
inactive: [2] | [3] | [4] | [12] | [5] | [6] | [7] | [8]

Cc1cccc(-c2nn(C(=S)Nc3ccccc3)cc2-c2ccnc3ccccc23)n1
inactive: [13] | [12]

COc1c(Cl)cc2c([nH]c3cnccc32)c1NC(=O)c1cccnc1C
active: [12] 26.2 µM
inactive: [14] | [15]

CNC(=O)c1ccc(N2C(=S)N(c3ccc(C#N)c(C(F)(F)F)c3)C(=O)C2(C)C)cc1F
inactive: [13] | [12]

Cc1cc2c(C(C)C)c(O)c(O)c(C=O)c2c(O)c1-c1c(C)cc2c(C(C)C)c(O)c(O)c(C=O)c2c1O
active: [16] 2.51 µM | [17] 2.51 µM | [9] 2 µM | [18] 35.5 µM | [12] 23.4 µM | [5] 3.98 µM
inactive: [19] | [3] | [4] | [7]

CC(C)(Sc1ccc(CCN(CCCCC2CCCCC2)C(=O)NC2CCCCC2)cc1)C(=O)O
active: [16] 1.97 µM | [14] 3.55 µM | [15] 3.98 µM | [18] 3.16 µM | [8] 79.4 µM
inactive: [19] | [1] | [10] | [11] | [2] | [4] | [12] | [7]
